# Rows were chosen to be rich in hits. Some 27% of all compounds tested hit in one or more screens of this group.
# CYP2C9 inhib – blockers of cytochrome P450 2C9 activity – biochemical, luminescence, ADME assay, primary screen | inhibition, % at 5 µM | P11712 | 20% of 96,000 active | CYP2C9 Supersomes, luciferin-H conversion;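 active = blocking of liver enzyme CYP2C9 beyond about 50% at 5 µM, limit read from the data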
# CYP2C19 activ – human CYP2C19 activators, primary screen, biochemical, luminescence | Cytochrome P450 2C19 (Homo sapiens), P33261 | activation factor at 5 µM | recombinant CYP2C19, luciferin-H EGE luminescence; stronger effect = higher value; 0 = fully inhibited enzyme, 1 = untreated enzyme | AID 1025, 2008 | 96,000 tested, under 10 active;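 active = activation factor of at least 2 at 5 µM in the primary screen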
# Target sequence (P33261 whole entry, looked up): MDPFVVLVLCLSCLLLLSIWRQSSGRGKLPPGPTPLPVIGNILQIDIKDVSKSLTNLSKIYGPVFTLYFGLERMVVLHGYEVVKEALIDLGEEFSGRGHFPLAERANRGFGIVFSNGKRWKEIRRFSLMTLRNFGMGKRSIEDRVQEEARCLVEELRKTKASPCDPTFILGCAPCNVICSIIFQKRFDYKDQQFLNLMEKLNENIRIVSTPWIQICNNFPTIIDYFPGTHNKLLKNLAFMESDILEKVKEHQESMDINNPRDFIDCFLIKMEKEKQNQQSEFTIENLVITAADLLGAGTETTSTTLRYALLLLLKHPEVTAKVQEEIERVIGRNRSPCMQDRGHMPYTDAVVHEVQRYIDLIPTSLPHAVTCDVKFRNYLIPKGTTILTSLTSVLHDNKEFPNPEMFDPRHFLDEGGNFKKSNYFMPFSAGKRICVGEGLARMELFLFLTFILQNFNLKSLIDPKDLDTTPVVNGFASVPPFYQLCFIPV
# CYP2C9 act – human CYP2C9 activators, primary screen, biochemical, luminescence; Cytochrome P450 2C9 (Homo sapiens), P11712; recombinant CYP2C9, luciferin-H conversion; stronger effect = higher value; factor 1 = untreated enzyme, 0 = blocked; activation factor at 5 µM; 1.4% of 96,000 active; AID 1024, 2008;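 active = activation factor of 2 or more for CYP2C9 at a 5 µM dose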
# EphB4 antag – EphB4-ephrin-B2 interaction antagonists, primary screen, biochemical, TNYL-RAW peptide probe, fluorescence polarization; 0.15% of 97,000 active; AID 720, 2007; Ephrin type-B receptor 4 (Homo sapiens), P54760; EphB4 LBD / TNYL-RAW-Alexa532 peptide; inhibition, % at 7 µM;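 active = inhibition above the screen-wide mean inhibition plus 3 SD, cut at about 15% in these data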
# CYP2C19 inhib – blockers of cytochrome P450 2C19 activity – biochemical, luminescence, ADME assay, primary screen | P33261 | CYP2C19 Supersomes, luciferin-H EGE luminescence, 30 min | inhibition, % at 5 µM | 21% of 96,000 active | AID 778, 2007;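 active = CYP2C19 inhibition above a set limit at 5 µM in the primary screen, cut at about 50% in these data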
# Numbers stand for hits; - = inactive; . = no result shown.
SMILES,CYP2C9 inhib,CYP2C19 activ,CYP2C9 act,EphB4 antag,CYP2C19 inhib
Cc1cc(C(=O)CSc2nnc(-c3ccccc3F)o2)c(C)n1Cc1cccs1,77.8,-,-,-,96.2
CCCOCC(O)COc1ccccc1C(=O)N1CCOCC1 (stereo unspecified),-,-,-,-,-
CC(C)c1ccccc1OCCCCCNCCO,-,-,-,-,59
Cc1ccccc1NC(=O)CN(c1ccc(F)cc1)S(C)(=O)=O,-,-,-,-,-
CCOC(=O)C(C)Sc1ncc(OC)c(=O)[nH]1 (stereo unspecified),-,-,-,-,-
CCC(C(=O)NC1CCCC1)N(C(=O)Cn1nnc(-c2ccc(OC)c(OC)c2)n1)C1CCCCC1 (stereo unspecified),52.2,-,-,-,72.1
Cc1ccc(C)c(Cn2c(CN(C)Cc3ccccc3)nc3c2c(=O)n(C)c(=O)n3C)c1,92,-,-,-,66
C=C(C)CSC1=C(C#N)C(c2ccccc2Cl)CC(=O)N1 (stereo unspecified),70.2,-,-,-,58.2
Clc1cccc(Cl)c1NC1=NCCC1,-,-,-,-,-
O=C(C(Cc1ccccc1)N1C(=O)C2C3CCC(C3)C2C1=O)N1CCCCC1 (stereo unspecified),-,-,-,-,-
CCN(CCNC(=O)CS(=O)(=O)Cc1nc(-c2cccc(OC)c2)oc1C)c1ccccc1,87.0,-,-,-,78.3
C=CCOc1ccc(C2c3c(oc4ccccc4c3=O)C(=O)N2CCCN2CCOCC2)cc1 (stereo unspecified),55,-,-,-,-
CCN(C(=O)CSc1nc2ccccc2n1CCc1ccccc1)C1CCS(=O)(=O)C1 (stereo unspecified),-,-,-,-,67
CCOC(=O)C(CC)Sc1nc(N)c(NC(=O)c2ccc(OC)c(OC)c2)c(=O)[nH]1 (stereo unspecified),-,-,-,-,-
CCOCCc1nnc(NC(=O)C(CC)c2ccccc2)s1 (stereo unspecified),86.7,-,-,-,56.0
COc1ccccc1N1CCN(c2nc(C)nc3c2oc2ccccc23)CC1,-,-,-,-,-
COc1ccc(CCNc2oc(COc3ccccc3Cl)nc2C#N)cc1OC,.,.,.,-,.
CSc1nc(SCC(=O)NCc2ccco2)c2c3c(sc2n1)CN(C)CC3,.,.,.,-,.
CCCn1nc(NC(=O)c2ccccn2)c2cc3cc(C)ccc3nc21,-,-,-,-,-
N#C/C(=C\c1ccc(Cl)cc1Cl)c1n[nH]c(Cn2cncn2)n1,78,-,-,-,61
C=CCCC(=O)Nc1nc(C)c(-c2csc(Nc3cccc(OC)c3)n2)s1,-,-,-,-,-
COc1ccc(CNc2nc(SC)n[nH]2)cc1OC,-,-,-,-,-
COc1ccc(-c2nnc(SCC(=O)NCc3cccs3)n2C)cc1,.,.,.,-,.
COc1ccc(Oc2c(Cl)cnn(-c3ccc(Cl)c(Cl)c3)c2=O)cc1,-,-,-,-,-
O=C(NCCc1ccccc1)c1cccs1,-,-,-,-,53.1
SMILES,CYP2C9 inhib,CYP2C19 activ,CYP2C9 act,EphB4 antag,CYP2C19 inhib
Clc1cccc(CSc2nnc(-c3cccnc3)n2Cc2ccco2)c1,64.9,-,-,-,81.3
O=C(c1nn(-c2ccccc2)c(=O)c2ccccc12)N1CCN(c2ccccn2)CC1,-,-,-,-,-
COc1cccc(Cn2cnc3c(NS(=O)(=O)c4ccc(Cl)cc4Cl)c(C)c(C)cc32)c1,-,-,-,-,-
O=C(O)c1cccc(NC(=O)C23CC4CC(C2)CC(n2cnc(Cl)n2)(C4)C3)c1,70.9,-,-,-,61.7
CN(C)c1oc(-c2ccccc2Cl)nc1P(=O)(c1ccccc1)c1ccccc1,67.2,-,-,-,-
COC(=O)C1(CCSC)NC(c2ccco2)C2C(=O)N(C)C(=O)C21 (stereo unspecified),-,-,-,-,60.4
CCOC(=O)CCn1c2nc(C)cc(C)c2c(=O)n1-c1ccccc1,-,-,-,-,56
Cc1ccc2c(CN3CCCc4ccccc43)cc(=O)oc2c1C,-,-,-,-,-
COc1ccc(N2CCN(C(=O)Cc3ncc(C(F)(F)F)cc3Cl)CC2)cc1,-,-,-,-,-
CCOc1ccccc1NC(=O)CSCC(=O)Nc1ccccc1,-,-,2.6,-,92.7
O=P(O)(COc1ccccc1)COc1ccccc1,-,-,-,-,-
Cc1ccc(C)n1NC(=O)c1ccc(Cl)cc1Cl,-,-,-,-,-
O=C(NC1CCCCC1)C(c1ccc2ncccc2c1)N(Cc1ccc2c(c1)OCO2)C(=O)c1cccs1 (stereo unspecified),54,-,-,-,-
O=C(c1ccc2ccccc2c1)N1CCN(c2ccc(C(F)(F)F)cn2)CC1,-,-,-,-,-
CCOC(=O)C(NC(=O)c1ccc(OC)cc1)(OCC1(CC)COC1)C(F)(F)F (stereo unspecified),63,-,-,-,-
COC(=O)c1ccc(NC(=S)NC(=O)c2cc(-c3ccccc3)nc3ccccc23)cc1,-,-,-,-,-
Cc1cccc(NC(=O)COc2ccc3oc4c(c3c2)CCCC4)n1,85.3,-,-,-,51.3
Cn1c(CSc2nc3ccccc3s2)nc2ccccc21,78,-,-,-,98
Cc1cc(NC(=O)CCC(=O)N(CC(=O)NC2CCCC2)c2ccccc2)no1,.,.,.,-,.
CCCCN1CC(O)=C(c2nc3ccccc3s2)C1=N,63.7,-,-,.,-
COc1ccc(C2=CSC3=C(C(=O)c4cccc(S(=O)(=O)N(C)C)c4)CCN23)cc1,64,-,-,-,86
COc1ccc2nc(Nc3nc(CSc4nnnn4-c4ccccc4)cc(=O)[nH]3)nc(C)c2c1,-,-,-,-,-
COc1ccc(/C(C)=N/NC(=O)c2ccc(N(C)C)cc2)cc1,-,-,-,-,-
Cn1c(=O)n(C)c2cc([N+](=O)[O-])c(N3CCN(C(=O)c4ccccc4)CC3)cc21,-,-,-,-,-
CCCC(=Nc1ccccc1)C1=C(O)C(C(=O)OC)C(C)(C)CC1=O (stereo unspecified),-,-,-,-,69.2
SMILES,CYP2C9 inhib,CYP2C19 activ,CYP2C9 act,EphB4 antag,CYP2C19 inhib
O=c1c2ccc(-c3nnc4n3-c3ccccc3SC4)cc2nc2n1CCCCC2,.,.,.,-,.
CCc1ccc(Nc2ncc3c(n2)CC(c2ccc(OC)cc2)CC3=O)cc1 (stereo unspecified),79,-,-,-,-
Cc1ccc(C)c(Cn2nnc3c(=O)[nH]c(C4CCCN(C(=O)C5CCC5)C4)nc32)c1 (stereo unspecified),-,-,-,-,-
Cc1ccc(N2C(=O)c3n[nH]c(C)c3C2c2ccccn2)cc1 (stereo unspecified),-,-,-,-,-
c1ccc(-c2nc3nonc3nc2-c2ccccc2)cc1,-,-,-,-,66.0
COc1cccc(CNCCSc2nnnn2C)c1OC,-,-,-,-,77.2
Cc1c(Cl)ccc2c1NC(=O)[C@]21[C@@H]2C(=O)N(Cc3ccccc3)C(=O)[C@@H]2[C@@H]2CCCN21,73,-,-,-,66
Cc1ccc(S(=O)(=O)Nc2ccc3c(c2)ncn3C(C)(C)C)cc1,80,-,-,.,92
CS(=O)(=O)N1CCN(C(=O)c2csc3ccccc23)CC1,-,-,-,-,-
CN1CCN(C(=O)c2ccccc2N(Cc2ccccc2)S(C)(=O)=O)CC1,-,-,-,-,-
Cc1cccc2sc(NC(=O)CNS(=O)(=O)c3ccc(Br)s3)nc12,-,-,-,-,65
CCc1ccc(CCC(=O)Nc2ccc(C)c(C)c2)o1,-,-,-,.,51.1
